Source: PubChem BioAssay (NCATS)
Inconclusive results are not listed. Where a call stands in place of a potency, no number is given. Values without a mark were called inactive. Activity calls are given as the source filed them. Calls follow the shape of the dose curve; as a rule, active = well fitted inhibition curve with a large enough effect; inconclusive = small, poorly fitted or top-dose-only effect; inactive = no such curve, though single readings can be large or run the other way. Where a SMILES comes first, the peptide text is derived from it. [ ]: non-standard residue; d: D form. ξ: configuration not given here. ξLac(3-iPr) = CC(C)CC(O)C(=O)O; NMeV = CN[CH](C(=O)O)C(C)C; βAla = NCCC(=O)O

Tests used:
[1] = system: Zika virus NS2B-NS3 protease (unlinked complex); assay: Primary screen GU Rhodamine qHTS for Zika virus inhibitors: Unlinked NS2B-NS3 protease assay (AID 1347159); settings: Recombinant ZIKV NS2B-NS3 protease, Rhodamine110 substrate fluorescence; series mostly up to 107 µM; also: nearly all actives have a fitted effect of over 60% in size
In short: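 Percent inhibition came from the 15-min rise in Rhodamine110 fluorescence (1.5 microM substrate, ~15% conversion), normalized to no-inhibitor and no-enzyme wells and Hill-fitted. Unlinked protease, 25 nM, pH 8.0 Tris buffer; compounds up to 114 microM, 15-min preincubation.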

[2] = system: Zika virus NS2B-NS3 protease (linked construct); assay: Primary screen NINDS Rhodamine qHTS for Zika virus inhibitors (AID 1347160); settings: purified NS2B-NS3 protease, Rhodamine110 substrate fluorescence; series mostly up to 57.1 µM; also: nearly all actives have a fitted effect of over 55% in size
In short: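 Rhodamine110-peptide cleavage (1.5 µM substrate) by 25 nM linked NS2B-NS3 enzyme at pH 8.0 (Tris, Tween 20), after 15 min RT preincubation with compounds; 15-min fluorescence change normalized to controls and Hill-fitted.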
Potency is read from the fitted curve at half-maximal effect.

Compound | Potency [1] | Potency [2] | activity change, negative = inhibition [1] | activity change, negative = inhibition [2]
CC[C@H]1OC(=O)[C@](C)(F)C(=O)[C@H](C)[C@@H](O[C@@H]2O[C@H](C)C[C@H](N(C)C)[C@H]2O)[C@](C)(OC)C[C@@H](C)C(=O)[C@@H](C)[C@H]2N(CCCCn3cc(-c4cccc(N)c4)nn3)C(=O)O[C@]12C | inactive | inactive |  | 
CC(=O)O[C@@H]1[C@@H](OC(=O)/C=C/c2ccccc2)[C@@H](OC(C)=O)[C@H](O[C@H]2[C@@H]3C=CO[C@@H](O[C@@H]4O[C@H](CO)[C@@H](O)[C@H](O)[C@H]4O)[C@@H]3[C@@]3(CO)O[C@@H]23)O[C@H]1C | inactive | inactive |  | 
C[S+](CC[C@H](N)C(=O)[O-])C[C@H]1O[C@@H](n2cnc3c(N)ncnc32)[C@H](O)[C@@H]1O (stereo partly specified) | inactive | inactive |  | 
Cc1cc(OCc2nc(-c3ccccc3Cl)cs2)ccc1OCC(=O)O | 12.6 µM (active) | 14.1 µM (active) |  | 
COc1c2ccoc2cc2oc(CO[C@@H]3O[C@H](CO)[C@@H](O)[C@H](O)[C@H]3O)cc(=O)c12 | inactive | inactive |  | 
C[C@H](NC(c1cccc2[nH]c(=O)c(=O)[nH]c12)P(=O)(O)O)c1ccc(Br)cc1 (stereo partly specified) | inactive | inactive |  | 
OC[C@H]1O[C@@H](O[C@H]2[C@H](OCc3ccccc3)O[C@H](CO[C@@H]3OC[C@@H](O)[C@H](O)[C@H]3O)[C@@H](O)[C@@H]2O)[C@H](O)[C@@H](O)[C@@H]1O | inactive | inactive |  | 
CC1(C(=O)O)CCCC2(C)C3=CCC4CC3(CCC12)CC4CO (stereo unspecified) | inactive | inactive |  | 
CC1(C)CC[C@]2(C(=O)O[C@@H]3O[C@H](CO)[C@@H](O)[C@H](O)[C@H]3O)CC[C@]3(C)C(=CCC4[C@@]5(C)C[C@@H](O)[C@H](O)[C@](C)(C(=O)O)C5CC[C@]43C)C2C1O (stereo partly specified) | inactive | inactive |  | 
CCNC(=O)C1OC(n2cnc3c(N)nc(NCCc4ccc(CCC(=O)O)cc4)nc32)C(O)C1O (stereo unspecified) | inactive | inactive |  | 
CC(C)=CCC/C(C)=C/CC/C(C)=C/COC1OC(COC2OCC(OC3OCC(O)C(O)C3O)C(O)C2O)C(O)C(OC2OC(C)C(OC3OC(C)C(OC4OCC(OC5OC(C)C(O)C(O)C5O)C(O)C4O)C(O)C3O)C(O)C2O)C1O (stereo unspecified) |  |  | 15.4% [at 19.1 µM] | -0.102% [at 10.7 µM]
C=C1C(=O)O[C@H](CCC)[C@H]1C(=O)O | inactive | inactive |  | 
Cc1cccc(Oc2cnc(=O)[nH]c2)c1 | inactive | inactive |  | 
Cn1nc(C(C)(C)C)cc1C(=O)NC(Cc1cccc(Cl)c1)C(=O)NCC#N (stereo unspecified) | inactive | inactive |  | 
CCCOC(c1cc2nccc(C(=O)O)c2[nH]1)c1ccccc1Cl (stereo unspecified) | inactive | inactive |  | 
CNC(=O)c1cc(Oc2ccc3nc(N[C@@H]4CCCC[C@H]4O)sc3c2)ccn1 | inactive | inactive |  | 
O=C(O)[C@@H]1C[C@H]2C[C@@H](CCc3nn[nH]n3)CC[C@H]2CN1 | inactive | inactive |  | 
CC(=O)O[C@@H]1C[C@H](O)[C@@]23CO[C@H](O)[C@]1(C)C2C[C@@H](O)[C@]1(C)C3C(=O)[C@H](OC(C)=O)[C@@]2(C)[C@H](c3ccoc3)C[C@H]3O[C@]321 (stereo partly specified) | inactive | inactive |  | 
CC(C)CC1OC(=O)C2CCCN2C(=O)CCNC(=O)C(Cc2ccccc2)NC(=O)C(C(C)C)N(C)C(=O)C(C(C)C)N(C)C1=O (stereo unspecified) (cyclo([ξLac(3-iPr)][NMeV][NMeV]F[βAla]P); configuration not given here) | inactive | inactive |  | 
CCOC(=O)C(CCc1ccccc1)NC1CSC(c2cccs2)CN(CC(=O)O)C1=O (stereo unspecified) | inactive | inactive |  | 
COc1ccc(CC2C(=O)NC(C)C(=O)N(C)C3Cc4ccc(cc4)Oc4cc(ccc4OC4OC(CO)C(O)C(O)C4O)CC(C(=O)NC(C)C(=O)NC(C)C(=O)N2C)N(C)C3=O)cc1 (stereo unspecified) | inactive | inactive |  | 
CC(=O)O[C@@H](CO[C@@H]1O[C@H](CO)[C@H](O)[C@H](O)[C@H]1O)[C@]1(C)C=C2CC[C@@H]3C(C)(C)[C@@H](O)CC[C@@]3(C)[C@@H]2CC1 | inactive | inactive |  | 
COC1CC(O[C@H]2CC[C@@]3(C)C(CCC4C3[C@H](OC(C)=O)[C@@H](OC(=O)/C=C/c3ccccc3)[C@]3(C)C(C(C)=O)CC[C@]43O)C2)OC(C)C1OC1CC(OC)C(OC2CC(OC)C(OC3OC(C)C(OC4OC(CO)C(O)C(O)C4O)C(OC)C3O)C(C)O2)C(C)O1 (stereo partly specified) |  |  | -9.68% [at 19.1 µM] | 20.6% [at 10.7 µM]
